# Screening data (PubChem)
# TNF death inh: inhibitors of TNF-alpha triggered necroptosis, primary screen, cell-based, Jurkat FADD-/-, single concentration; Jurkat FADD-/- TNF necroptosis rescue, ATP luminescence, 24 h; 0 = TNF only, 100 = no-TNF cells; activation (protection from cell death), % at 10 µM; actives 0.068% (n = 220,000); AID 463075, 2010;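 active = activation, meaning protection from cell death, of at least 50% relative to plate controls; inactive = activation below 50%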;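 also: necroptosis triggered by 40 ng/mL TNF-alpha added together with compound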
# Bim-Mcl-1: inhibitors of Bim peptide binding to Mcl-1, primary screen, biochemical, bead-based flow cytometry, multiplex; Induced myeloid leukemia cell differentiation protein Mcl-1 (Homo sapiens), Q07820; Bim peptide-Mcl-1 binding; inhibition, % at 10 µM; actives 0.1% (n = 190,000); AID 1009, 2008; in the data active = inhibition above about 40%
# Target sequence (Q07820 whole entry, looked up): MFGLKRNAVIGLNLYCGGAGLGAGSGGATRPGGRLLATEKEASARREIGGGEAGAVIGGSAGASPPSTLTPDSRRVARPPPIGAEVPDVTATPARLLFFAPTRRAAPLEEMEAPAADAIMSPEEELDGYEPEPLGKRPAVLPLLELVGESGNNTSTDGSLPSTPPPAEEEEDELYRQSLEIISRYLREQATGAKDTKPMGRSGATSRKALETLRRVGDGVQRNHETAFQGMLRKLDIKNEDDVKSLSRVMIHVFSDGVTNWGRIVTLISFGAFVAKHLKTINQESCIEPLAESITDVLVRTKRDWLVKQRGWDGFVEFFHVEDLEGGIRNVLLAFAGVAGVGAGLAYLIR
# L929 necroptosis: inhibitors of zVAD-triggered necroptosis, primary screen, L929 cells. L929 zVAD necroptosis rescue, ATP luminescence, 24 h; with zVAD 60 µM. viability rescue, % at 10 µM. actives 0.38% (n = 220,000). AID 1377, 2008;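 active = activation, scaled between plate controls, above about 75%, limit read from the data; inactive = activation under that limit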
# Mcl1-Noxa inh: Mcl-1/Noxa binding inhibitors, primary screen, biochemical, TR-FRET, 1536-well | actives 1.5% (n = 220,000) | inhibition, % at 21.7 µM | TR-FRET Mcl-1/Noxa peptide binding, 2 h;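 active = compounds that cut the protein-peptide binding signal by more than 50% relative to plate controls in a single-dose test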;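 also: His-tagged Mcl-1 with rhodamine Noxa BH3 peptide and terbium anti-His antibody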
# MCL1 BIM primary: inhibitors of MCL1 binding to BIM-BH3, primary screen, biochemical, fluorescence polarization; GST-MCL1 / FITC-Bim-BH3 fluorescence polarization; actives 0.68% (n = 320,000); inhibition, % at 10.9 µM;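 active = inhibition above the mean inhibition of all tested compounds plus 3 SD, set per campaign, cut at about 40% in these data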;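 also: higher means more loss of mP so more displacement of Bim peptide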
# Mcl1 Bid PPI: Mcl-1/Bid binding inhibitors, primary screen, biochemical, TR-FRET, 1536-well; actives 0.97% (n = 220,000); inhibition, % at 21.7 µM; Induced myeloid leukemia cell differentiation protein Mcl-1 (Homo sapiens), Q07820; TR-FRET Mcl-1/Bid-Dy647 peptide binding;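 active = compounds that cut the binding signal by more than half at the single screening dose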;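 also: His-tagged Mcl-1 with europium anti-His antibody binding Bid BH3 peptide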
# zVAD necrop conf: inhibitors of zVAD-triggered necroptosis in L929, confirmation, L929 cells, duplicate runs | shares compounds with L929 necroptosis | L929 zVAD-induced necroptosis rescue, ATP luminescence, 24 h | activation (protection from necroptosis), % at 10 µM | actives 16% (n = 760) | AID 463117, 2010;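 active = mean protection from necroptosis of at least 50% over duplicate tests; inactive = mean protection below 50%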
# A number is an active result; 0 = inactive; - = no result shown. Compounds with a hit are over-represented: about 2.4% of the library has one in this group of screens.
SMILES,TNF death inh,Bim-Mcl-1,L929 necroptosis,Mcl1-Noxa inh,MCL1 BIM primary,Mcl1 Bid PPI,zVAD necrop conf
CC(C)(C)NS(=O)(=O)c1ccc(NC(=O)CS(=O)(=O)Cc2ccccc2)cc1,-,-,-,-,0,-,-
CN(CC1CCCO1)S(=O)(=O)c1ccc(C(=O)Nc2nccs2)cc1 (stereo not given),61,-,87,0,0,0,103
CCOc1ccc(NC(=O)NC23CC4CC(CC(C4)C2)C3)cc1,0,0,88,0,0,0,0
O=C(Nc1ccc2c(c1)ncn2C1CCCCC1)c1ccco1,0,0,82,0,0,0,0
Cc1cc(NC(=O)c2cccc(Oc3ccccc3)c2)n[nH]1,0,0,78,0,0,0,0
O=C(N/N=C/c1cccnc1)c1cccc(NC(=O)c2ccccc2Cl)c1,-,-,-,-,0,-,-
CC(=O)Nc1cc(-c2ccc(F)cc2)[nH]n1,0,0,76,0,0,0,0
Cc1csc(NC(=O)CSc2nc3nc(C)cc(C)n3n2)n1,-,-,-,-,0,-,-
COc1ccc(NS(=O)(=O)c2cccc(C(=O)NNC(=O)CNC(=O)c3ccc(C)cc3)c2)cc1,-,-,-,-,0,-,-
COc1ccc(CNS(=O)(=O)CCNC(=O)c2ccccc2)cc1,-,-,-,-,0,-,-
COc1ccccc1CNC(=O)COC(=O)CSc1ccc(F)cc1,-,-,-,-,0,-,-
CCOC(=O)CN1C(=O)S/C(=C/c2ccco2)C1=O,-,-,-,-,0,-,-
Cc1ccc2nc3ccc(N4CCCCCCC4)nn3c(=O)c2c1,0,0,87,0,0,0,0
O=C(CSc1nnc(NC2CCCCC2)s1)Nc1ccc2c(c1)C(=O)c1ccccc1C2=O,0,0,80,0,0,0,90
O=S(=O)(c1ccc(-c2ccon2)s1)N1CCCC1,0,-,0,0,0,0,-
O=c1[nH][nH]cc1C=Nc1ccccc1O,0,0,75,0,0,0,0
O=C(Nc1nccs1)c1ccc(S(=O)(=O)N2CCOCC2)cc1,0,0,82,0,0,0,68
CC(=O)Nc1cccc(/C(C)=N/Nc2nc3ccccc3s2)c1,0,0,78,0,0,0,0
Cc1cc(C(=O)N/N=C/c2cccnc2)n[nH]1,0,-,84,0,0,0,0
COc1ccc2cc(C(=O)NCc3ccccc3)c(=Nc3ccc(C(=O)O)cc3)oc2c1,0,0,76,0,0,0,0
CC(C)(C)NC(=O)c1ccc2c(c1)N(CC(=O)N1CCCCC1)C(=O)C(C)(C)O2,-,-,-,-,0,-,-
O=C(COC(=O)c1ccc(-c2nnc(-c3ccccc3)o2)cc1)c1ccccc1,0,0,78,0,0,0,0
Cc1ccc(C2C(C#N)=C(N)SC(N)=C2C#N)cc1,0,0,0,-,-,0,-
O=C(NC12CC3CC(CC(C3)C1)C2)c1ccc(-c2ccc(Cl)cc2)o1,0,0,82,0,0,0,0
Cc1cccc(OCC(=O)Nc2ccccc2-c2ccccc2)c1,0,0,75,0,0,0,0
SMILES,TNF death inh,Bim-Mcl-1,L929 necroptosis,Mcl1-Noxa inh,MCL1 BIM primary,Mcl1 Bid PPI,zVAD necrop conf
O=C(Nc1ccc2ccccc2c1)NC1CCS(=O)(=O)C1 (stereo not given),0,0,0,0,0,0,-
Cc1cc(C(=O)N/N=C/c2ccc(-c3ccccc3Cl)o2)n[nH]1,0,0,84,0,0,0,0
COC(=O)c1ccc(NC(=O)c2cccc(C)c2[N+](=O)[O-])cc1,0,0,85,0,0,0,0
O=C(Nc1ccc2c(c1)OCCO2)Nc1ccc2c(c1)OCO2,0,0,0,0,0,0,-
COc1ccccc1NC(=O)/C(=N/OCc1ccc(C#N)cc1)C(C)=O,0,0,76,0,0,0,0
COc1ccccc1C1CCN(Cc2c(C)[nH]c3ccccc23)CC1,0,-,76,0,0,0,0
CCCC(NC(=O)CCc1c(C)c2cc3c(-c4ccccc4)coc3cc2oc1=O)C(=O)O (stereo not given),-,-,-,-,0,-,-
CC(=O)Nc1ccc(/C=N/Nc2nc3ccccc3s2)cc1,63,-,82,0,-,0,83
CNc1ncc(C(=O)c2ccccc2)s1,0,0,0,0,0,0,-
CCN(CC)CCNC(=O)c1ccc2c(=O)n(CCc3ccccc3)c(=O)[nH]c2c1,0,0,89,0,0,0,0
COc1cc(NC(=O)c2cccs2)ccc1NC(=O)c1cc2ccccc2o1,0,0,78,0,0,0,0
Cc1ccc(NC(=O)c2cccc(OCc3c(C)noc3C)c2)cc1,0,0,79,0,0,0,0
O=C(NCc1ccco1)C1CC(O)CN1C(=O)Nc1ccccc1 (stereo not given),-,-,-,-,0,-,-
Cn1nc(N)c2c(-c3ccc(Cl)cc3)c(C#N)c(N)nc21,0,0,81,0,0,0,0
c1ccc2oc(SCc3cn4ccsc4n3)nc2c1,0,0,0,0,0,0,-
COc1cc2c(cc1O)CC[n+]1cc3c(OC)c(OC)ccc3cc1-2,0,0,0,0,0,0,-
Cc1cc(C)c2c(N)c(C(=O)N/N=C/c3cccnc3)sc2n1,0,-,79,0,0,0,0
COc1ccc(CN(C)C(=O)c2oc3ccccc3c2CSC)cc1F,-,-,-,-,0,-,-
CN(C1=C(NC(=O)c2ccccc2)C(=O)c2ccccc2C1=O)C1CCS(=O)(=O)C1 (stereo not given),0,0,0,0,0,0,-
CCn1cc(S(=O)(=O)NCCc2ccc(F)cc2)cn1,-,-,-,-,0,-,-
CCOC(=O)c1ccc(NC(=O)CC2S/C(=N/N=C3/NC(=O)CS3)NC2=O)cc1 (stereo not given),0,0,0,0,0,0,-
Cc1ccc(N2CC(C(=O)NC3=NCCS3)CC2=O)cc1C (stereo not given),0,0,0,0,0,0,-
CCOC(=O)c1ccccc1NC(=O)COC(=O)c1c(CC)noc1C,-,-,-,-,0,-,-
